According to PubChem BioAssay (NCI):
Compounds without any hit were thinned out: in the full panel of roughly 83,000, 20% have a hit.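 Values shown are percent growth following 48 h exposure of cells in 96-well plates to a single concentration of compound; below 10 was considered active.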 Active and inactive are the calls of the source.

Test system: SK-MEL-2 melanoma
Assay: NCI-60 one-dose screen, 48 h (100 = growth as untreated, 0 = no growth, -100 = all killed)
Settings: 10 µM

Compound | growth
Cc1ccc(F)cc1N/C=c1\s/c(=C(\C#N)C(=O)Nc2ccccc2)n(-c2ccccc2)c1=O | 94.7% (inactive)
COc1ccc([C@H]2C(C(=O)c3ccc(Cl)cc3)C3(N[C@@H]2c2ccccc2)C(=O)Nc2ccc(Cl)cc23)cc1 (stereo not given in full) | -65.5% (active)
O=C1Nc2cc(-c3ccc(NC(=O)c4cccc([N+](=O)[O-])c4)cc3)ccc2/C1=C/c1ccc[nH]1 | 51.4% (inactive)
CCCn1c(=O)c2[nH]c(-c3ccc(OCc4nc5ccc(F)cc5[nH]4)cc3)nc2n(CCC)c1=O | 28.6% (inactive)
CCCS(=O)(=O)c1oc(-c2ccc(F)cc2)nc1S(=O)(=O)c1ccc(F)cc1 | 36.7% (inactive)
O=C(CSc1nnc(-c2c[nH]c3ccccc23)n1-c1ccccc1)Nc1ccc(C(=O)/C=C/c2ccc(Br)cc2)cc1 | 101% (inactive)
CCOC(=O)C1=C(N)N(c2ccc(Cl)cc2)C2=C(C(=O)CC(C)(C)C2)C1c1ccc(N2CCOCC2)cc1 (stereo not given) | 96.2% (inactive)
COc1ccc2[nH]cc(/C=N/Nc3ccc(Br)cn3)c2c1 | 73.5% (inactive)
O/N=C(\CSc1nnc(-c2c[nH]c3ccccc23)n1-c1ccccc1)c1ccc(Cl)cc1 | 20.1% (inactive)
COc1ccc2[nH]c(O)c(N=NC(=O)COc3ccc(NC(=O)Nc4ccc(Cl)c(Cl)c4)cc3)c2c1 | 14.5% (inactive)
C=C1CC[C@H](C(=C)C)[C@H]2C=C(C)C(=O)C3=C(C(=O)[C@@](C)(O)C3)[C@H]12 | -88.6% (active)
O=S(=O)(Nc1ncccn1)c1ccc(-n2c(-c3ccccc3)nc(-c3ccccc3)c2-c2ccccc2)cc1 | 106% (inactive)
COc1cccc(/C=C2\N=C(C)N(CCc3ccc(S(N)(=O)=O)cc3)C2=O)c1 | 109% (inactive)
CN(C)c1ccc(/C=C/C(=O)c2ccc(NC(=O)CN3C(=O)NC(C)(c4ccccc4)C3=O)cc2)cc1 (stereo not given) | 76.5% (inactive)
O=C(O)CCCCCCCCCCN1C(=O)/C(=C/c2cnc(-c3ccccc3)s2)SC1=S | 93.2% (inactive)
COc1ccc(-c2ccc(/C=N/NC(=O)c3[nH]c4ccc(Br)cc4c3-c3ccccc3)s2)cc1 | 106% (inactive)
O=C1N/C(=N\c2nccs2)S/C1=C\c1cccs1 | 40.7% (inactive)
O=C(CNc1nc(-c2ccccc2)cs1)Nc1ccccc1 | -68.8% (active)
COc1cc2c3c(n(CCCNC(C)C)c(=O)c2cc1OC)-c1nc2c(cc1C3=O)OCO2 | 128% (inactive)

Compound | growth
Cc1cccc(-c2nc(Nc3ccccc3C(=O)O)c3ccccc3n2)c1 | 66% (inactive)
Oc1ccc(/C=C2\CCCc3cc4ccc(O)cc4[o+]c32)c(O)c1 | 37.2% (inactive)
N#Cc1ccc(-c2nn(-c3ccc(C(=O)O)cc3)cc2CNc2ccc(Cl)cc2)cc1 | 96.2% (inactive)
COc1ccc2nc(Cl)c(-c3cc(-c4ccccc4)nc(=S)[nH]3)cc2c1 | 9.29% (active)
Cc1ccc(NC(=O)c2ccc(-n3c(=O)[nH]c4ccccc4c3=O)cc2)cc1 | 97.8% (inactive)
Nc1nc(Nc2ccc(Cl)cc2)n(Cc2cccc(Br)c2)n1 | -74.7% (active)
O=C(CN1CCN(c2ncnc3c2cnn3-c2ccccc2)CC1)Nc1nncs1 | 28% (inactive)
O=c1c2ccccc2nc(COc2ccccc2)n1/N=C/c1ccc(N2CCOCC2)cc1 | 70.4% (inactive)
Cn1c(O)c(N=Nc2nc(-c3cc4ccccc4oc3=O)cs2)c2cc(Br)ccc21 | 31.8% (inactive)
O=c1nc(-c2ccccc2)cc(-c2cc3ccccc3nc2Cl)[nH]1 | 82.8% (inactive)
C/C(=N\NC(N)=S)c1ccc(Nc2nc(SC(C)C)nc(-c3ccccc3)c2C#N)cc1 | 89.3% (inactive)
COc1ccc(/C=C/C(=O)c2ccc(N3CCN(C)CC3)cc2)c(C(F)(F)F)c1 | 94.6% (inactive)
Nc1n[nH]c2cccc(C#Cc3cccc(NC(=O)Nc4cc(C(F)(F)F)cc(C(F)(F)F)c4)c3)c12 | -96.8% (active)
O=C(Nc1ccc(Cl)c([N+](=O)[O-])c1)Nc1ccc(Cl)c([N+](=O)[O-])c1 | 30.7% (inactive)
O=C(Nc1nc2ccc([N+](=O)[O-])cc2s1)Nc1cc(Cl)ccc1I | -62.1% (active)
O=C1CCC(N2Cc3cc(NC(=O)COc4ccccc4)ccc3C2=O)C(=O)N1 (stereo not given) | 98.3% (inactive)
O=C(c1ccc(-n2c(=O)[nH]c3ccccc3c2=O)cc1)N1CCOCC1 | 102% (inactive)
CN1CCc2c(sc3ncnc(N/N=C/c4cn(-c5ccccc5)nc4-c4ccc(Cl)cc4)c23)C1 | 36.3% (inactive)
C=CC(=O)Nc1ccc(C(=O)/C=C/c2ccc(N(C)CCF)cc2)c(O)c1 | -53.4% (active)

Test system: SN12C renal
Assay: as above
Settings: 10 µM

Compound | growth
Cc1ccc(F)cc1N/C=c1\s/c(=C(\C#N)C(=O)Nc2ccccc2)n(-c2ccccc2)c1=O | 46.9% (inactive)
COc1ccc([C@H]2C(C(=O)c3ccc(Cl)cc3)C3(N[C@@H]2c2ccccc2)C(=O)Nc2ccc(Cl)cc23)cc1 (stereo not given in full) | -86.5% (active)
O=C1Nc2cc(-c3ccc(NC(=O)c4cccc([N+](=O)[O-])c4)cc3)ccc2/C1=C/c1ccc[nH]1 | 101% (inactive)
CCCn1c(=O)c2[nH]c(-c3ccc(OCc4nc5ccc(F)cc5[nH]4)cc3)nc2n(CCC)c1=O | -20.1% (active)
CCCS(=O)(=O)c1oc(-c2ccc(F)cc2)nc1S(=O)(=O)c1ccc(F)cc1 | -85.4% (active)
O=C(CSc1nnc(-c2c[nH]c3ccccc23)n1-c1ccccc1)Nc1ccc(C(=O)/C=C/c2ccc(Br)cc2)cc1 | 89.5% (inactive)
CCOC(=O)C1=C(N)N(c2ccc(Cl)cc2)C2=C(C(=O)CC(C)(C)C2)C1c1ccc(N2CCOCC2)cc1 (stereo not given) | 97.7% (inactive)
COc1ccc2[nH]cc(/C=N/Nc3ccc(Br)cn3)c2c1 | 23.7% (inactive)
O/N=C(\CSc1nnc(-c2c[nH]c3ccccc23)n1-c1ccccc1)c1ccc(Cl)cc1 | -16.2% (active)
COc1ccc2[nH]c(O)c(N=NC(=O)COc3ccc(NC(=O)Nc4ccc(Cl)c(Cl)c4)cc3)c2c1 | -42% (active)
C=C1CC[C@H](C(=C)C)[C@H]2C=C(C)C(=O)C3=C(C(=O)[C@@](C)(O)C3)[C@H]12 | -50.8% (active)
O=S(=O)(Nc1ncccn1)c1ccc(-n2c(-c3ccccc3)nc(-c3ccccc3)c2-c2ccccc2)cc1 | 92.4% (inactive)
CN(C)c1ccc(/C=C/C(=O)c2ccc(NC(=O)CN3C(=O)NC(C)(c4ccccc4)C3=O)cc2)cc1 (stereo not given) | 73.4% (inactive)
O=C(O)CCCCCCCCCCN1C(=O)/C(=C/c2cnc(-c3ccccc3)s2)SC1=S | 30.1% (inactive)
COc1ccc(-c2ccc(/C=N/NC(=O)c3[nH]c4ccc(Br)cc4c3-c3ccccc3)s2)cc1 | 74.9% (inactive)
O=C1N/C(=N\c2nccs2)S/C1=C\c1cccs1 | 45.8% (inactive)
O=C(CNc1nc(-c2ccccc2)cs1)Nc1ccccc1 | -47.3% (active)
COc1cc2c3c(n(CCCNC(C)C)c(=O)c2cc1OC)-c1nc2c(cc1C3=O)OCO2 | -88.9% (active)
Cc1cccc(-c2nc(Nc3ccccc3C(=O)O)c3ccccc3n2)c1 | 40.7% (inactive)

Compound | growth
Oc1ccc(/C=C2\CCCc3cc4ccc(O)cc4[o+]c32)c(O)c1 | 26.5% (inactive)
N#Cc1ccc(-c2nn(-c3ccc(C(=O)O)cc3)cc2CNc2ccc(Cl)cc2)cc1 | 82.2% (inactive)
COc1ccc2nc(Cl)c(-c3cc(-c4ccccc4)nc(=S)[nH]3)cc2c1 | 75.6% (inactive)
Cc1ccc(NC(=O)c2ccc(-n3c(=O)[nH]c4ccccc4c3=O)cc2)cc1 | 69.4% (inactive)
Nc1nc(Nc2ccc(Cl)cc2)n(Cc2cccc(Br)c2)n1 | -28.5% (active)
O=C(CN1CCN(c2ncnc3c2cnn3-c2ccccc2)CC1)Nc1nncs1 | -54.7% (active)
O=c1c2ccccc2nc(COc2ccccc2)n1/N=C/c1ccc(N2CCOCC2)cc1 | 68% (inactive)
Cn1c(O)c(N=Nc2nc(-c3cc4ccccc4oc3=O)cs2)c2cc(Br)ccc21 | 73.8% (inactive)
O=c1nc(-c2ccccc2)cc(-c2cc3ccccc3nc2Cl)[nH]1 | 20.7% (inactive)
C/C(=N\NC(N)=S)c1ccc(Nc2nc(SC(C)C)nc(-c3ccccc3)c2C#N)cc1 | 63.5% (inactive)
COc1ccc(/C=C/C(=O)c2ccc(N3CCN(C)CC3)cc2)c(C(F)(F)F)c1 | 42.5% (inactive)
Nc1n[nH]c2cccc(C#Cc3cccc(NC(=O)Nc4cc(C(F)(F)F)cc(C(F)(F)F)c4)c3)c12 | -85.9% (active)
O=C(Nc1ccc(Cl)c([N+](=O)[O-])c1)Nc1ccc(Cl)c([N+](=O)[O-])c1 | 1.65% (active)
O=C(Nc1nc2ccc([N+](=O)[O-])cc2s1)Nc1cc(Cl)ccc1I | -16.8% (active)
O=C1CCC(N2Cc3cc(NC(=O)COc4ccccc4)ccc3C2=O)C(=O)N1 (stereo not given) | 73.6% (inactive)
O=C(c1ccc(-n2c(=O)[nH]c3ccccc3c2=O)cc1)N1CCOCC1 | 89.8% (inactive)
CN1CCc2c(sc3ncnc(N/N=C/c4cn(-c5ccccc5)nc4-c4ccc(Cl)cc4)c23)C1 | 24.9% (inactive)
C=CC(=O)Nc1ccc(C(=O)/C=C/c2ccc(N(C)CCF)cc2)c(O)c1 | -60.2% (active)
